Data from the supplement of paper PMC10849652.
Of roughly 8,800 targets only a part is listed; those with a hit were picked by preference. About 0.5% of all pairs of compound and target were hits.

What was measured:
Assay in all cases: log2 fold change, soluble protein after heating vs DMSO (PISA); higher = thermal stabilisation; K562 lysate, 10 uM; active = over 0.2 and 3.5 SD of the protein, either way, in both replicates (recomputed)
nilotinib = compound: Cc1cn(-c2cc(NC(=O)c3ccc(C)c(Nc4nccc(-c5cccnc5)n4)c3)cc(C(F)(F)F)c2)cn1 [nilotinib]
In short: (§1)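 Dounce homogenisation of K562 pellets in PBS pH 7.4 with 1 mM MgCl2 produced a crude extract, used at 1 mg/mL protein. Exposure to 10 μM compound lasted 30 min, and aliquots were then heated for 3 min across 48°C-58°C, pooled and brought to 0.5% NP-40 at 4°C. The supernatant after 21,000xg for 90 min was quantified by TMTpro 16plex LC-MS/MS with channel sums equalised. Duplicate values are given as log-two fold change in thermal stability relative to solvent controls.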

[1] = compound: Cc1nc(Nc2n[nH]c3c2CN(C(=O)N[C@H](CN(C)C)c2ccccc2)C3(C)C)c2sccc2n1
In short: as §1

dasatinib = compound: Cc1nc(Nc2ncc(C(=O)Nc3c(C)cccc3Cl)s2)cc(N2CCN(CCO)CC2)n1 [dasatinib]
In short: as §1

[2] = compound: Cc1ncc(-c2ccnc(Nc3ccc(S(C)(=O)=O)cc3)n2)n1C(C)C
In short: as §1

[3] = compound: Cn1cc(-c2ccc3c(c2)CCN3C(=O)Cc2cccc(C(F)(F)F)c2)c2c(N)ncnc21
In short: as §1

quisinostat = compound: Cn1cc(CNCC2CCN(c3ncc(C(=O)NO)cn3)CC2)c2ccccc21 [quisinostat]
In short: as §1

tipifarnib = compound: Cn1cncc1[C@@](N)(c1ccc(Cl)cc1)c1ccc2c(c1)c(-c1cccc(Cl)c1)cc(=O)n2C [tipifarnib]
In short: as §1

[4] = compound: NC(=O)Nc1cc(-c2cccc(F)c2)sc1C(=O)N[C@H]1CCCNC1
In short: as §1

[5] = compound: NC(=O)c1cnc(N[C@@H]2CCCC[C@@H]2N)nc1Nc1cccc(-n2nccn2)c1
In short: as §1

[6] = compound: NC1(c2ccc(-c3nc4ccn5c(=O)[nH]nc5c4cc3-c3ccccc3)cc2)CCC1
In short: as §1

Measured: log2 fold change

SSB (UniProt P05455)
inactive: nilotinib -0.013 | [1] -0.014 | dasatinib -0.008 | [2] 0.006 | [3] -0.018 | quisinostat 0.099 | tipifarnib 0.022 | [4] 0.001 | [5] -0.013 | [6] 0.012

SLC20A1 (UniProt Q8WUM9)
inactive: nilotinib -0.021 | [1] -0.001 | dasatinib -0.023 | [2] -0.03 | [3] 0.007 | quisinostat -0.048 | tipifarnib -0.007 | [4] -0.034 | [5] 0.05 | [6] -0.099

SFN (UniProt P31947)
Sequence of UniProt P31947 (P31947 whole entry, looked up): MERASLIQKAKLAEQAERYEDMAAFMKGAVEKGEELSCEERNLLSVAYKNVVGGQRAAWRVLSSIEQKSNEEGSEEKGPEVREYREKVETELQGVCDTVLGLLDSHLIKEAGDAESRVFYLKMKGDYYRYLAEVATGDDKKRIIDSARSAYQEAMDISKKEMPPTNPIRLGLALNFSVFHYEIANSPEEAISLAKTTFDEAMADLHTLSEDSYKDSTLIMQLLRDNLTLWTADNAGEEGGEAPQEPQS
inactive: nilotinib -0.036 | [1] -0.007 | dasatinib 0.088 | [2] -0.007 | [3] 0.008 | quisinostat 0.077 | tipifarnib 0.052 | [4] -0.048 | [5] -0.023 | [6] 0.035

SLC27A4 (UniProt Q6P1M0)
inactive: nilotinib -0.061 | [1] 0.002 | dasatinib 0.026 | [2] -0.036 | [3] 0.048 | quisinostat -0.123 | tipifarnib 0.096 | [4] 0.036 | [5] -0.023 | [6] 0.036

SLC16A1 (UniProt P53985)
inactive: nilotinib 0.044 | [1] 0.043 | dasatinib 0.137 | [2] -0.009 | [3] -0.005 | quisinostat -0.064 | tipifarnib 0.005 | [4] 0.012 | [5] -0.028 | [6] -0.003

SSB (UniProt E7ERC4)
inactive: nilotinib -0.059 | [1] 0.165 | dasatinib 0.007 | [2] 0.198 | [3] -0.078 | quisinostat -0.198 | tipifarnib 0.171 | [4] 0.152 | [5] -0.108 | [6] -0.128

SSBP3 (UniProt Q9BWW4)
inactive: nilotinib -0.005 | [1] 0.061 | dasatinib -0.015 | [2] 0.014 | [3] 0.016 | quisinostat 0.018 | tipifarnib 0.028 | [4] -0.035 | [5] -0.029 | [6] -0.097

SMG7 (UniProt Q92540)
inactive: nilotinib 0.001 | [1] -0.034 | dasatinib 0.003 | [2] -0.058 | [3] 0.03 | quisinostat 0.062 | tipifarnib -0.072 | [4] 0.054 | [5] -0.067 | [6] 0.04

SYPL1 (UniProt Q16563)
Sequence of UniProt Q16563 (Q16563 whole entry, looked up): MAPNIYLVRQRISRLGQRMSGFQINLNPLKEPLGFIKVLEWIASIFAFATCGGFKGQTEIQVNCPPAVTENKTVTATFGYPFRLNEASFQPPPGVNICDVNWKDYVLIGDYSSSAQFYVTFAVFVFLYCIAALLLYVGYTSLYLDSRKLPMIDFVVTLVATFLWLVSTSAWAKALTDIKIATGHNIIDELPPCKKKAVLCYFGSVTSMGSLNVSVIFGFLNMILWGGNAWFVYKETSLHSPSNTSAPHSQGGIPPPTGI
inactive: nilotinib -0.005 | [1] -0.006 | dasatinib 0.013 | [2] 0.025 | [3] -0.014 | quisinostat -0.075 | tipifarnib 0.034 | [4] -0.002 | [5] -0.013 | [6] -0.044

TANGO6 (UniProt Q9C0B7)
inactive: nilotinib 0.042 | [1] -0.056 | dasatinib -0.006 | [2] 0.019 | [3] 0.025 | quisinostat -0.056 | tipifarnib 0.044 | [4] 0.046 | [5] -0.037 | [6] -0.001

STK25 (UniProt O00506)
inactive: nilotinib 0.037 | [1] 0.265 | dasatinib 0.235 | [2] 0.026 | [3] 0.059 | quisinostat 0.013 | tipifarnib -0.027 | [4] 0.165 | [5] 0.032 | [6] -0.009

SLU7 (UniProt O95391)
inactive: nilotinib -0.052 | [1] 0.045 | dasatinib -0.025 | [2] 0.047 | [3] 0.013 | quisinostat 0.244 | tipifarnib -0.029 | [4] 0.086 | [6] 0.016

STK38L (UniProt Q9Y2H1)
active: [1] 0.68 | [4] 0.552
inactive: nilotinib -0.08 | dasatinib -0.002 | [2] -0.009 | [3] 0.102 | quisinostat -0.122 | tipifarnib 0.04 | [6] -0.046

SLC29A2 (UniProt Q14542)
Sequence of UniProt Q14542 (Q14542 whole entry, looked up): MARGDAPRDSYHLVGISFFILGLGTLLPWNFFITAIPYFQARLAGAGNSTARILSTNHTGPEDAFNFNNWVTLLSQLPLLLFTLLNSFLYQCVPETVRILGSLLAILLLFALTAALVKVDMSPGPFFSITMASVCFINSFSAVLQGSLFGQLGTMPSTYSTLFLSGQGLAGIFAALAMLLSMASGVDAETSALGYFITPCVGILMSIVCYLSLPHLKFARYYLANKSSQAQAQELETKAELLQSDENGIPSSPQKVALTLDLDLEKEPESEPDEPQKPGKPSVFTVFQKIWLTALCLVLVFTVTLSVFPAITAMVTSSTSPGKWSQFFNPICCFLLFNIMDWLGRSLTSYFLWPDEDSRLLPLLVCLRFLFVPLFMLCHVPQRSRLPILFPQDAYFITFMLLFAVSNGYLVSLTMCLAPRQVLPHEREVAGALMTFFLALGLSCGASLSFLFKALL
inactive: nilotinib 0.083 | [1] 0.095 | dasatinib 0.029 | [2] 0.058 | [3] 0.037 | quisinostat -0.242 | tipifarnib 0.048 | [4] 0.088 | [5] -0.037 | [6] -0.021

STK39 (UniProt Q9UEW8)
inactive: nilotinib -0.104 | [1] 0.071 | dasatinib -0.045 | [2] -0.024 | [3] 0.046 | quisinostat -0.084 | tipifarnib -0.053 | [4] 0.053 | [5] 0.058 | [6] -0.082

SNW1 (UniProt Q13573)
inactive: nilotinib 0.002 | [1] -0.009 | dasatinib 0.024 | [2] -0.036 | [3] -0.015 | quisinostat 0.012 | tipifarnib 0.009 | [4] -0.016 | [5] -0.01 | [6] -0.01

SUZ12 (UniProt Q15022)
inactive: nilotinib 0.03 | [1] -0.025 | dasatinib 0.037 | [2] -0.013 | [3] -0.008 | quisinostat -0.005 | tipifarnib 0.016 | [4] -0.007 | [5] -0.013 | [6] -0.026

STUB1 (UniProt Q9UNE7)
inactive: nilotinib 0.031 | [1] -0.027 | dasatinib -0.037 | [2] 0.027 | [3] 0.004 | quisinostat -0.06 | tipifarnib -0.011 | [4] 0.053 | [5] 0.015 | [6] 0.004

SLC26A6 (UniProt Q9BXS9)
inactive: nilotinib 0.057 | [1] 0.05 | dasatinib -0.4 | [2] 0.164 | [3] -0.154 | quisinostat 0.006 | tipifarnib 0.05 | [4] 0.033 | [5] 0.054 | [6] -0.128

SLC25A17 (UniProt O43808)
Sequence of UniProt O43808 (O43808 whole entry, looked up): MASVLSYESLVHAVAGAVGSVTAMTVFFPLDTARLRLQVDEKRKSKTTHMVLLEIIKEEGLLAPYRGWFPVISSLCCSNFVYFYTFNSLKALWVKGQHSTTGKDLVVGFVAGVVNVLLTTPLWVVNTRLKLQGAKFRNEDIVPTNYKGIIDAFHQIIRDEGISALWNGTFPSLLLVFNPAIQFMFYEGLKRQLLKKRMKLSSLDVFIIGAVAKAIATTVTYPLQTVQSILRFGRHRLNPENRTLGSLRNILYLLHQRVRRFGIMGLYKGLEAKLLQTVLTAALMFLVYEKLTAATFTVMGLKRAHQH
inactive: nilotinib -0.049 | [1] 0.006 | dasatinib 0.01 | [2] 0.032 | [3] 0.023 | quisinostat -0.125 | tipifarnib -0.068 | [4] 0.028 | [5] 0.038 | [6] -0.026

SLC40A1 (UniProt Q9NP59)
Sequence of UniProt Q9NP59 (Q9NP59 whole entry, looked up): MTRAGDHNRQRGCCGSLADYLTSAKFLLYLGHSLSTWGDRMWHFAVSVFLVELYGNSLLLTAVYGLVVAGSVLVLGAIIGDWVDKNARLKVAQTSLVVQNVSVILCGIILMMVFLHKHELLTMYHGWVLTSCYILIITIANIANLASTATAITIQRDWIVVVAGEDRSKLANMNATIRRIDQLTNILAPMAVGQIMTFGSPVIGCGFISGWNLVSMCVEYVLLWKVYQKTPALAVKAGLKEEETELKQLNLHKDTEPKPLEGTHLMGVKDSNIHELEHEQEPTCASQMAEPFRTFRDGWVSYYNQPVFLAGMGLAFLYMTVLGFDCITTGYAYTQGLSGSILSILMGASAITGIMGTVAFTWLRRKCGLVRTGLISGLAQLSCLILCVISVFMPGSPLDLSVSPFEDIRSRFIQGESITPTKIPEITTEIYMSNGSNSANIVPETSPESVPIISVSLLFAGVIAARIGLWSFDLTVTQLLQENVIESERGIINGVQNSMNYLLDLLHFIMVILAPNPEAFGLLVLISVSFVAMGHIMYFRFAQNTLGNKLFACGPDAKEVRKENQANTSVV
inactive: nilotinib 0.009 | [1] 0.131 | dasatinib -0.077 | [2] 0.015 | [3] -0.02 | quisinostat -0.079 | tipifarnib -0.118 | [4] 0.167 | [5] -0.035 | [6] -0.185

SLC27A2 (UniProt O14975)
inactive: nilotinib 0.056 | [1] -0.027 | dasatinib 0.038 | [2] -0.053 | [3] -0.011 | quisinostat -0.078 | tipifarnib 0.031 | [4] -0.06 | [5] -0.033 | [6] 0.029

SLC39A11 (UniProt Q8N1S5)
inactive: nilotinib 0.072 | [1] -0.039 | dasatinib -0.092 | [2] -0.008 | [3] -0.123 | quisinostat 0.127 | tipifarnib 0.068 | [4] 0.045 | [5] 0.026 | [6] 0.099

SNX6, A0A0A0MRI2
inactive: nilotinib -0.021 | [1] 0.009 | dasatinib 0.003 | [2] 0.03 | [3] 0.027 | quisinostat -0.003 | tipifarnib 0.007 | [4] -0.015 | [5] 0.016 | [6] 0.016

SRPK1 (UniProt Q96SB4)
active: [4] 0.283
inactive: nilotinib -0.002 | [1] 0.069 | dasatinib -0.01 | [2] -0.03 | [3] 0.017 | quisinostat -0.108 | tipifarnib -0.03 | [5] -0.021 | [6] -0.069

STAR (UniProt P49675)
Sequence of UniProt P49675 (P49675 whole entry, looked up): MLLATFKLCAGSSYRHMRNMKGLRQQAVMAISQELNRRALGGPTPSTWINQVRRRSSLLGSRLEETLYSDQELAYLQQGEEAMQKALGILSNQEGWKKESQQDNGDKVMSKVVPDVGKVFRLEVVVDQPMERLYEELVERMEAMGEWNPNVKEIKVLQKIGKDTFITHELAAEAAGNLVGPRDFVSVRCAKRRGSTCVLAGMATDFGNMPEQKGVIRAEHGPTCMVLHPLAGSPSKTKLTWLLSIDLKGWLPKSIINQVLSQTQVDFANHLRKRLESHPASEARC
inactive: nilotinib 0.037 | [1] -0.092 | dasatinib 0.046 | [2] -0.019 | [3] 0.011 | quisinostat -0.041 | tipifarnib 0.203 | [4] -0.135 | [6] -0.146

STAT2 (UniProt P52630)
inactive: nilotinib -0.017 | [1] 0.006 | dasatinib -0.024 | [2] -0.086 | [3] 0.025 | quisinostat -0.117 | tipifarnib -0.024 | [4] 0.054 | [5] 0.016 | [6] -0.016

SPATA5L1 (UniProt Q9BVQ7)
inactive: nilotinib -0.012 | [1] -0.003 | dasatinib -0.115 | [2] 0.016 | [3] 0.093 | quisinostat -0.059 | tipifarnib 0.028 | [4] 0.047 | [5] 0.039 | [6] -0.092

STK4 (UniProt Q13043)
active: [4] 0.585
inactive: nilotinib -0.077 | [1] 0.343 | dasatinib 0.214 | [2] 0.177 | [3] 0.282 | quisinostat -0.105 | tipifarnib -0.047 | [5] 0.134 | [6] -0.016

SP1 (UniProt P08047)
Sequence of UniProt P08047 (P08047 whole entry, looked up): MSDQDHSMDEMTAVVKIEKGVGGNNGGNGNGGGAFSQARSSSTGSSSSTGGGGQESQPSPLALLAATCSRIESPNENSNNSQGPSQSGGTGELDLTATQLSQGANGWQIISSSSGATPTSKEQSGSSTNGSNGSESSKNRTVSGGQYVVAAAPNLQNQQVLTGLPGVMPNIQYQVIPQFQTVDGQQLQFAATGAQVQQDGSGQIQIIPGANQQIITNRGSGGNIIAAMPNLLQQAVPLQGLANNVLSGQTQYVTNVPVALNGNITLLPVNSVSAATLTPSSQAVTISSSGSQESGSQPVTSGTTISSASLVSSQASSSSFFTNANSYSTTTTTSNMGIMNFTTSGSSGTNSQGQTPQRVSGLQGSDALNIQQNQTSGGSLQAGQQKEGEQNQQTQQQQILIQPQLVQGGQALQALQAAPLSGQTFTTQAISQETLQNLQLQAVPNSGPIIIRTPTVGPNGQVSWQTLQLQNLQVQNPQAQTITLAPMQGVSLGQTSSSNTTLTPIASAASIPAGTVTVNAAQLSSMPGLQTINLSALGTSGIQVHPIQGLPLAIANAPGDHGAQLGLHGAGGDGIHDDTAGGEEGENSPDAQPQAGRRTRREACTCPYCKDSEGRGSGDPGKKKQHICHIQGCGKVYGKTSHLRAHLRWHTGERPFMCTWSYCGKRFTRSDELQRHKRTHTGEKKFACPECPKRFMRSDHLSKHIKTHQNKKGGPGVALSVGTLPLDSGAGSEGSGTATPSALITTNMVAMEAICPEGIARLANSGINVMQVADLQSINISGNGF
inactive: nilotinib -0.035 | [1] -0.02 | dasatinib -0.028 | [2] 0.117 | [3] -0.019 | quisinostat 0.055 | tipifarnib -0.031 | [4] -0.02 | [5] 0.008 | [6] 0.005

SMC2 (UniProt O95347)
Sequence of UniProt O95347 (O95347 whole entry, looked up): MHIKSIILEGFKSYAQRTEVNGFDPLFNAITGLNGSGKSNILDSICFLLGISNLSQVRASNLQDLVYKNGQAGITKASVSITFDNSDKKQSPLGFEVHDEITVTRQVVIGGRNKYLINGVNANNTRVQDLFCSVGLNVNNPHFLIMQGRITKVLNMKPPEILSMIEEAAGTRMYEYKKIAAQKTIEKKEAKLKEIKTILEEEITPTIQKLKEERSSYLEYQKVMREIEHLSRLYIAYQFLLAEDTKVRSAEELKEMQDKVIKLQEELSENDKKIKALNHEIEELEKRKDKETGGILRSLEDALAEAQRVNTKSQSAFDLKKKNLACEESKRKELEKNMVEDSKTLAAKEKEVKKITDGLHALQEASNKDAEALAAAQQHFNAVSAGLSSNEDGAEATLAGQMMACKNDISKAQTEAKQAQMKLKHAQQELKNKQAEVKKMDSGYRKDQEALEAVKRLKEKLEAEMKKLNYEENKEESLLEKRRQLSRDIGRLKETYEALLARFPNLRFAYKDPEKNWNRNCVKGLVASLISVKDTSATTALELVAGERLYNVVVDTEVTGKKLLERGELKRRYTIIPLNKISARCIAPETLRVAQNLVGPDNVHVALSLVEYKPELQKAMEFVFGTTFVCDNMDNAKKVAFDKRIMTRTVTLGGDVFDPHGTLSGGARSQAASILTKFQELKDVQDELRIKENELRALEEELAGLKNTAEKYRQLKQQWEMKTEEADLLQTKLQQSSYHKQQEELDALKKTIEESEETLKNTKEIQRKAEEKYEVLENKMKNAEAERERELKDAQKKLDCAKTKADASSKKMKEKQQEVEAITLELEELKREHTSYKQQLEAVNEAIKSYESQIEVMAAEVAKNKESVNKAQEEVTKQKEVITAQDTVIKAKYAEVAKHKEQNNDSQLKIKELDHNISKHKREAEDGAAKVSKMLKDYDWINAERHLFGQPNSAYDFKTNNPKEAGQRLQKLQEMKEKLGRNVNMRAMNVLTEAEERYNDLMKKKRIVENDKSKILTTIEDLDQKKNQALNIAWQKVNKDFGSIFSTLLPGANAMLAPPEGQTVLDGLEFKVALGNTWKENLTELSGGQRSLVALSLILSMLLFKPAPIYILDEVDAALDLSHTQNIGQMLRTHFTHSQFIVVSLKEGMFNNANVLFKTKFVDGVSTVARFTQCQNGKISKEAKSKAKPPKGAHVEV
inactive: nilotinib -0.017 | [1] -0.005 | dasatinib -0.036 | [2] 0.007 | [3] 0.025 | quisinostat -0.023 | tipifarnib 0.024 | [4] 0.034 | [5] 0.017 | [6] -0.003

SPIRE1 (UniProt Q08AE8)
Sequence of UniProt Q08AE8 (Q08AE8 whole entry, looked up): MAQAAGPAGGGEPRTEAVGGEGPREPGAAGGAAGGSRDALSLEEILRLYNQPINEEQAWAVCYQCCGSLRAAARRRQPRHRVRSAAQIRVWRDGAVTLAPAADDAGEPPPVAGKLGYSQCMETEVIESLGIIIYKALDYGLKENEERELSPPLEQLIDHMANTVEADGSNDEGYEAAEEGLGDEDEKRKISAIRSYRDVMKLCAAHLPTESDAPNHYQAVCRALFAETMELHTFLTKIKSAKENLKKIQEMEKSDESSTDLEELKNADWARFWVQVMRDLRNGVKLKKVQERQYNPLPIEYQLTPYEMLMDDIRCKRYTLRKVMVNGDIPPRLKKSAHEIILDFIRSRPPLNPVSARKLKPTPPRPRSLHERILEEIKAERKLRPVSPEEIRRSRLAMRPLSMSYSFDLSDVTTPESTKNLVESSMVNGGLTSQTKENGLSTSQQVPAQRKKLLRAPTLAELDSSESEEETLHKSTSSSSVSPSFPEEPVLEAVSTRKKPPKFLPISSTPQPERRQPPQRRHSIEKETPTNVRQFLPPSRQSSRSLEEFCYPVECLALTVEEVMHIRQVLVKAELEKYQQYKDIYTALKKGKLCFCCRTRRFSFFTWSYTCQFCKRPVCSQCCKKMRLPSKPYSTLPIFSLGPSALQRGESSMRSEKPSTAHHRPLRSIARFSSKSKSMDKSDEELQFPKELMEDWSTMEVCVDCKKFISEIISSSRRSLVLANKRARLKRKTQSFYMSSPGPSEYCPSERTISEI
inactive: nilotinib 0.064 | [1] 0.011 | dasatinib 0.037 | [2] -0.03 | [3] 0.025 | quisinostat -0.186 | tipifarnib 0.055 | [4] -0.032 | [5] 0.042 | [6] -0.01

SH3BP5L (UniProt Q7L8J4)
inactive: nilotinib -0.056 | [1] 0.037 | dasatinib -0.023 | [2] 0.04 | [3] -0.025 | quisinostat 0.007 | tipifarnib -0.01 | [4] 0.007 | [5] 0.013 | [6] -0.033
